In PubChem BioAssay (NCATS) one finds outcome data, which are given here for 40 compounds.

Records with an inconclusive call do not appear. Calls of active or inactive are those of the source. Calls come from the whole dose curve; as a rule, active = well fitted inhibition curve with a large enough effect; inconclusive = small, poorly fitted or top-dose-only effect; inactive = flat fitted curve, though single readings scatter. *1 amine or outer side, *2 acyl side, *3 side chain or, on linkers, in order; H or OH if unused. Where a SMILES comes first, the peptide text is derived from it. [ ]: non-standard residue; d: D form. X13 = O=C(C(CC(O)CO)O[*:1])[*:2]; NMeV = CN[CH](C(=O)O)C(C)C; NMeA = CN[CH](C)C(=O)O; βAla = NCCC(=O)O

The test system of this experiment is NIH3T3. As to the kind of experiment: qHTS assay to identify novel small-molecules to repurpose for Merkel cell carcinoma treatment (AID 1296009). Note: nearly all actives have a fitted effect of over 60% in size. The note with it: MCC and control cell lines, CellTiter-Glo viability, 72 h; at 44.8 µM (top of the series) unless noted. The text has this: MCC is a rare and aggressive neuroendocrine skin cancer with limited treatment options. Approximately 80% of MCCs have the Merkel cell polyomavirus (MCPyV) DNA integrated into the host genome (virus-positive: VP-MCC) and viral oncogenes drive oncogenesis. The remaining MCCs are virus-negative (VN-MCC) and are caused by UV mutagenesis. To identify novel treatments for VP-MCC and/or VN-MCC we screened three VP-MCC cell lines (WAGA, MKL-1, MKL-2), three VN-MCC cell lines (MCC-13, MCC-26, UISO), and four immortalized, non-transformed control cell lines (HaCaT, HEK293T, CRL7250, NIH-3T3) against ~2,400 compounds in the NCGC Pharmaceutical Collection (NPC) and ~1,900 compounds in the Mechanism Interrogation PlatE (MiPE). Using cell viability as a readout (CellTiter-Glo assay) we found both overlapping and distinct drugs that can be repurposed for the treatment of VP-MCC and VN-MCC.
A high-throughput screen was conducted in 1536-well white flat bottom plates (Corning) on a Kalypsys robotic system. Cell lines WAGA, MKL-1, MKL-2, MCC-13, MCC-26, UISO, HaCaT, HEK293T, CRL7250, and NIH-3T3 were screened against 2 small molecule annotated drug libraries NPC and MIPE in dose response (8 and 11 pt. respectively) measuring cell viability after 72 hours of incubation. […] A 1,536 pintool (Kalypsys) was used to transfer 23 nL of compound in DMSO to the 1,536-well assay plates. After 72 hr incubation at 37 degree celsius, 2.5 uL of CellTiter-Glo (Promega) was dispensed into each well using a BiorapTR. Plates were incubated at room temperature for 10 min, transferred to a ViewLux (PerkinElmer) and the luminescence was recorded using an exposure time of 2 seconds. Relative luminescence units (RLUs) were normalized to in-plate controls (no cells as a positive (cytotoxicity) control, DMSO as negative control) and the normalized data was processed using NCATS in-house software.
For orientation: Quantitative high-throughput screening tests each substance at several concentrations.
Consider `O=C(O)c1cccc(C(=O)CCC2OC(n3cnc4c(=O)[nH]cnc43)C(O)C2O)c1` (stereo not given), for which the outcome was “inactive [at 17.4 µM]”. Consider `C[C@H]1[C@@H](O)[C@H](O)C2[C@]3(C)C([C@@H](O)[C@H]4OC(=O)[C@@H]1[C@@]24C)[C@](C)(O)C=C[C@H]3O[C@@H]1O[C@H](CO)[C@@H](O)[C@H](O)[C@H]1O` (stereo not given in full), for which the outcome is “inactive [at 17.4 µM]”. Consider `COc1cc(C(=O)OC[C@H]2O[C@@H](OC(C)(C)C(=O)O)[C@H](O)[C@@H](O)[C@@H]2O)cc(OC)c1O`, for which the outcome is “inactive [at 17.4 µM]”. With `CC1(C)CC[C@]2(C(=O)O[C@@H]3O[C@H](CO[C@@H]4O[C@H](CO)[C@@H](O)[C@H](O)[C@H]4O)[C@@H](O)[C@H](O[C@@H]4O[C@H](CO)[C@@H](O)[C@H](O)[C@H]4O)[C@H]3O)CC[C@]3(C)C(=CCC4[C@@]5(C)CC[C@H](O[C@@H]6OC[C@@H](O)[C@H](O)[C@H]6O)[C@@](C)(C(=O)O)C5CC[C@]43C)[C@@H]2C1` (stereo not given in full) the entry was “inactive [at 9.27 µM]”; with `C=C1CCC2(OC1)OC1CC3C4CC=C5CC(O)CC(O[C@@H]6OC[C@H](OC(=O)C(O)C(C)CC)[C@H](O)[C@H]6O[C@@H]6O[C@@H](C)[C@H](O)[C@@H](O)[C@H]6O)C5(C)C4CCC3(C)C1C2C` (stereo not given in full), “inactive [at 9.27 µM]”; with `COc1ccc(S(=O)(=O)Nc2nc(-c3cccc([N+](=O)[O-])c3)cs2)cc1OC`, “inactive”. With `COC(=O)C1=CO[C@@H](O[C@@H]2O[C@H](CO)[C@@H](O)[C@H](O)[C@H]2O)[C@H]2[C@@H]1C=C[C@]21C=C([C@H](C)OC(=O)/C=C/c2ccc(O[C@@H]3O[C@H](CO)[C@@H](O)[C@H](O)[C@H]3O)cc2)C(=O)O1` the entry was “inactive [at 17.4 µM]”. For `CC(=O)/C=C/C1C(C)CC(O[C@@H]2O[C@H](CO)[C@@H](O)[C@H](O)[C@H]2O)CC1(C)C` (stereo not given in full), the call was inactive.

Take `COC(=O)[C@H](O)[C@H]1C(C)(C)[C@H](OC(C)=O)[C@@]2(O)C(=O)[C@]1(C)C1CC[C@]3(C)C(CC(=O)O[C@H]3c3ccoc3)[C@]13O[C@@H]32` (stereo not given in full): the outcome was “inactive [at 17.4 µM]”. With `Cc1ccc(Cl)cc1N(CC(=O)Nc1c(F)cccc1F)S(C)(=O)=O` the entry was “inactive”; with `C=C1[C@@H]2CC[C@@]3(C)[C@H](c4ccoc4)OC(=O)C[C@]13O[C@H]1CC(=O)C(C)(C)[C@H](C(O)C(=O)OC)[C@]12C` (stereo not given in full), “inactive [at 17.4 µM]”. The value for `C[C@H]1[C@H](C)CC[C@]2(C(=O)O)CC[C@]3(C)C(=CCC4[C@@]5(C)C[C@@H](O)[C@H](O)C(C)(C)C5CC[C@]43C)[C@H]12` (stereo not given in full) was “inactive [at 17.4 µM]”. With `COC(=O)c1ccc(OC)cc1O[C@@H]1O[C@H](CO[C@@H]2OC[C@@H](O)[C@H](O)[C@H]2O)[C@@H](O)[C@H](O)[C@H]1O`, the outcome is “inactive [at 17.4 µM]”. With `C=C(C(=O)O)[C@H]1C[C@]2(C)C(=O)CC[C@]23O[C@H]1C[C@@H]3C` the entry was “inactive”; with `C/C=C(\C)C(=O)OC1CC2C(CC=C3CC(OC4CC(OC)C(OC5CC(OC)C(OC6CC(OC)C(OC7CC(OC)C(OC8CC(OC)C(OC9OC(CO)C(O)C(O)C9O)C(C)O8)C(C)O7)C(C)O6)C(C)O5)C(C)O4)CCC32C)C2(O)CCC(C(C)=O)C12C` (stereo not given), “inactive [at 9.27 µM]”; with `CC(=O)OCC1=CCC2C(C)(C)CCCC2(C)C12CCC(C)(CC(=O)O)O2` (stereo not given), “inactive”. The value for `C[C@@H]1O[C@@H](O[C@@H]2[C@@H](O)[C@H](O[C@@H]3[C@@H](O)[C@@H](O)[C@H](O[C@H]4[C@H](OC(=O)[C@]56CCC(C)(C)C[C@H]5C5=CCC7[C@@]8(C)C[C@H](O)[C@H](O[C@@H]9O[C@H](C(=O)O)[C@@H](O)[C@H](O)[C@H]9O)[C@@](C)(CO)C8[C@H](O)C[C@@]7(C)[C@]5(C)C[C@H]6O)O[C@@H](CO)[C@@H]4O)O[C@H]3C)OC[C@H]2O)[C@H](O)[C@H](O)[C@H]1O` (stereo not given in full) was “inactive [at 9.27 µM]”; that for `Cc1sc(C)c(C(=O)NC2(c3ccc(C(=O)O)cc3)CC2)c1Cc1ccc(C(F)(F)F)cc1` was “inactive”; that for `CC(=O)O[C@@H]1[C@H](O[C@@H]2OC[C@](O)(CO)[C@H]2O)[C@@H](O[C@@H]2O[C@@H](C)[C@H](O)[C@@H](O[C@@H]3O[C@H](CO)[C@@H](O)[C@H](O)[C@H]3O)[C@H]2O)[C@H](OC(=O)[C@]23CCC(C)(C)C[C@H]2C2=CCC4[C@@]5(C)C[C@H](O)[C@H](O[C@@H]6O[C@H](C(=O)O)[C@@H](O)[C@H](O)[C@H]6O)[C@@](C)(C(=O)O)C5CC[C@@]4(C)[C@]2(C)CC3)O[C@@H]1C` (stereo not given in full) was “inactive [at 9.27 µM]”. With `CNC(=O)c1ccc2c(c1)CCO[C@H]2CCN1CCN(c2ccc(C(N)=O)cc2)CC1` the entry was “inactive”.

With `COc1cc(C(C)=O)ccc1O[C@@H]1O[C@H](CO[C@@H]2OC[C@@H](O)[C@H](O)[C@H]2O)[C@@H](O)[C@H](O)[C@H]1O`, the outcome is “inactive [at 17.4 µM]”.

In the case of `CC(=O)O[C@@H]1[C@@H](O)[C@H](C)O[C@@H](O[C@H]2[C@@H]3C=CO[C@@H](O[C@@H]4O[C@H](CO)[C@@H](O)[C@H](O)[C@H]4OC(C)=O)[C@@H]3[C@@]3(CO)O[C@@H]23)[C@@H]1OC(=O)/C=C/c1ccc(O)cc1`, the outcome is “inactive [at 17.4 µM]”. The value for `CC(C)=CCC/C(C)=C/CO[C@@H]1O[C@H](CO[C@@H]2OC[C@](O)(CO)[C@H]2O)[C@@H](O)[C@H](O)[C@H]1O` was “inactive [at 17.4 µM]”; that for `CO[C@H]1c2cc(C(C)C)c(O)c(O)c2[C@@]23CCCC(C)(C)C2[C@@H]1OC3=O` (stereo not given in full) was “inactive”. The value for `OC[C@@]1(O)CO[C@@H](OC[C@H]2O[C@@H](Oc3ccccc3)[C@H](O)[C@@H](O)[C@@H]2O)[C@@H]1O` was “inactive”. The value for `COc1ccc(/C=C/C(=O)O[C@@H]2[C@@H](O[C@@H]3O[C@H](CO)[C@@H](O)[C@H](O)[C@H]3O)[C@@H](O)[C@H](O[C@H]3C4C=CO[C@@H](O[C@@H]5O[C@H](CO)[C@@H](O)[C@H](O)[C@H]5O)C4[C@@]4(CO)O[C@@H]34)O[C@H]2C)cc1` (stereo not given in full) was “inactive [at 9.27 µM]”; that for `CC[C@H]1OC(=O)[C@H](C)[C@@H](O[C@H]2C[C@@](C)(OC)[C@@H](O)[C@H](C)O2)C(C)[C@@H](O[C@@H]2O[C@H](C)C[C@H](N(C)C)[C@H]2O)[C@](C)(O)C[C@@H](C)CN(C)[C@H](C)[C@@H](O)[C@]1(C)O` (stereo not given in full) was “inactive”; that for `CCOC(=O)C(CCc1ccccc1)NC(C)C(=O)N1Cc2ccccc2CC1C(=O)O` (stereo not given) was “inactive”.

`COc1cn(-c2ccc(-n3cccn3)cc2F)nc(-c2ccnn2-c2ccccc2)c1=O`: the call was inactive. With `COC(=O)/C=C/c1ccc(O[C@@H]2O[C@H](CO)[C@@H](O)[C@H](O)[C@H]2O)cc1` the entry was “inactive”. As for `C=C(C)[C@@]1(O)C[C@@]2(C)C(=CC1=O)CC[C@@H](O)[C@@H]2C`, the result was inactive. With `CCC(C)C1NC(=O)C2CCCN2C(=O)C(CC(O)CO)OC(=O)CCNC(=O)C(C)N(C)C(=O)C(C(C)C)N(C)C1=O` (stereo not given) (cyclo([X13]PI[NMeV][NMeA][βAla]); configuration not given here) the entry was “inactive [at 17.4 µM]”; with `O=C(O)c1ccnc2cc(-c3nc4ccccc4n3CCN3CCCCC3)sc12`, “inactive”; with `CC(=O)OC/C(=C/C(=O)O)CC[C@@H]1C(C)=CC(=O)[C@@H]2C(C)(C)CCC[C@@]12C`, “inactive”. For `O=C(O)C(Cc1ccccc1)NC(=O)C1CCCN1` (stereo not drawn) (H-Pro-Phe-OH; configuration not given here), the outcome was inactive.

As for `CC1(C)CC[C@]2(C(=O)O[C@@H]3O[C@H](CO)[C@@H](O)[C@H](O)[C@H]3O)CC[C@]3(C)C(=CCC4[C@@]5(C)CC[C@H](O[C@@H]6O[C@H](C(=O)O)[C@@H](O)[C@H](O)[C@H]6OC6OC(CO)C(O)C(O)C6O)C(C)(C)C5CC[C@]43C)[C@@H]2C1` (stereo not given in full), the outcome is “inactive [at 9.27 µM]”. For the compound `C=CCc1ccc(O[C@@H]2O[C@H](CO)[C@@H](O)[C@H](O)[C@H]2O)c(O[C@@H]2O[C@H](CO)[C@@H](O)[C@H](O)[C@H]2O)c1`, the outcome was “inactive [at 17.4 µM]”. The value for `O=C(/C=C/c1ccc(O)cc1)O[C@H]1[C@H](OC2CCCCC2O)O[C@H](CO)[C@@H](O)[C@@H]1O` (stereo not given in full) was “inactive [at 17.4 µM]”. On to `O=C(O)CCc1ccc(NCc2cccc3c2CCCN3CCOc2ccccc2)cc1F`, for which the compound was classed as inactive.

Consider `O=C(/C=C/C=C/c1ccc2c(c1)OCO2)N1CCCCC1`, for which the compound was classed as inactive.
